# Assay results: the supplement of paper PMC12632987
# Target: UCHL1, P09936
# Assay: median log2 fold change of GCK-ALFA target abundance (FLAG IP / Myc IP barcode read proportion) (log2 ratio); each designed protein is fused to an ALFA-tag nanobody in HEK293 cells to bring the named protein to FLAG-tagged glucokinase (GCK); Myc marks an untargeted standard; higher = target protein stabilised (more abundant)
# Conditions: target protein: 3xFLAG-MCP-GCK-ALFA reporter; HEK293 landing pad (RPLP)
# How it was run: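 Binders fused to an ALFA nanobody were recombined as a library into HEK293 landing-pad cells, which were induced with 2 μg mL^−1 doxycycline and then transfected to express a FLAG-tagged target and a Myc-tagged standard. After 48 h, circular RNA barcodes recovered by anti-FLAG and anti-Myc immunoprecipitation of lysates were reverse transcribed, amplified and sequenced. Each binder's target abundance is the median log2 ratio of FLAG to Myc barcode read proportions, from barcodes present at ≥10^−7 in both replicates, binders carrying ≥3 barcodes per replicate, a 10^−6 pseudocount and pooled replicates.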
# Chain of UCHL1, P09936 (P09936 whole entry, looked up, the tested form may be a part): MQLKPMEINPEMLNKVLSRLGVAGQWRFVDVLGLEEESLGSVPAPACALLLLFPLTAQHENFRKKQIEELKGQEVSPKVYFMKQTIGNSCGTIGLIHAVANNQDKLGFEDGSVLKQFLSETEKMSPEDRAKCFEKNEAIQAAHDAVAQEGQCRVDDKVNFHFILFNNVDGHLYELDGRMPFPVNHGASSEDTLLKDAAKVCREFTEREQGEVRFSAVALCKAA
row,Binder,median log2 fold change
1,uchl1_199_7514 (protein) MSRAESIARQVGGRLLSGVGSPEVLAARAARLLREVLARLPDLPDEELLAMVRILLEAIAKNRSPETFDAVAAALIAVLQEERGIGAAAAAIAAEVRAKA,-0.0877
2,uchl1_2_7529 (protein) KTQFVGALVTMTATDPKTGKTYRARRILIGTADGIPAMMEEIEELALEFQKQTGVPVTVNVTVHVSKEEVAEEVKKKLEELKKRLAEKGITFTYEVIVHK,-0.784
3,uchl1_2_7532 (protein) ESVFVGVLVTITSRNEATGETKVARRTLIALESNIEALMEEVKELVLAFKEEHGGKTEVKIEVYATREEVAKRAREVAEKMKEELEAAGIDATVEVKLVK,-0.231
4,uchl1_199_7516 (protein) MTRAESIARMLGGRLLRGIRDPEKLAARAAELTRRMLERLANLPDETILETVRLLLEAIARERSLEDARAAGEAIVEVLAEERGIGEAARAVVDEVLAAA,-0.835
5,uchl1_199_7511 (protein) MTKEEDIARNMAGRLLRYELDPEKVRERARRLATLLVERLSHLSVEEITETFLILVELVAKENNPEVLRAVTEAIVEVVRERLGDEEAARRIRERAEELA,-0.27
6,uchl1_2_7535 (protein) KTKFVGVLVTLTATDAETGEVKTSRRTFIGTEDSVEALADEVKDYILDYKKDSGKAVKADIKIYSTDEEVVKKLEALLKEKEPELKAAGIEVNITGEVVK,-0.112
7,uchl1_2_7537 (protein) KTRFVGVKVDIEARNEETGEVFRARRTLIGTADSIPAMAEEVERLVLEFQRRTGVPVRVEVHVYASDEETARLAREEFEKMAERLRKEGIEVRVEVTVVE,-0.302
8,uchl1_199_7505 (protein) SSRTEDIARNMAGRLLRYIRSPEVLAERARRLTRELIERQTHLSVEEITETLKLLVTYIHAERSPEETRAATDAIVEAVRELLGDEAAAAAIRAHTEALL,0.192
9,uchl1_2_7530 (protein) KAEFVGALLTLTARDAETGETFRSRRTLIGTADAIEALMAEIEELALRFQADVGVPVTADIHVVVSNEETAERVREALARMAERLAAEGITVNVTVTVVR,-0.378
10,uchl1_199_7512 (protein) MSRAESIARQVGGRLLSGIGSPEVLAAKAAALLRRVLARLPDLPDETLLEMVRILLEAIARERSPEAFAAVAAALIAVLDAERGIGAEVAAIAEEVRAAA,-0.679
11,uchl1_2_7519 (protein) KTVIVGVLVDMRAYDPETGREYRARHTLIGTETAIEAMVEEIRERILAFRDDVGVPVEVDLHIVSSREEVARRLEALLKEMAAELAPEGVTVRISVTVTK,-0.204
12,uchl1_2_7524 (protein) KTVFVGALVTLEAEDKETGKVYRYRRNLIGTESAIEALAKEVKELVLNFKEAVGLPVKATVHIVASREEVLKKAVEEFEKMAKELAKEGIEVEITSELTK,-0.455
13,uchl1_199_7513 (protein) MTRAESIARQVGGRLLSGIGSPEVLAARAARLLRLVLERLPDLPDEELLEAVRLLLRAIAAERSPEAFDAVAAALTAVLQEERGIGERMAAIAAEVRAEA,-0.209
14,uchl1_199_7515 (protein) MTRAESIAAQLGGRLLSGIYSPEVLAARAAALWADVLRRLSDLPDEELLEAFRILLEALAAAVDEASARAAAEAIVAVLAEERGIGERARAIADEVLAAR,0.16
15,uchl1_2_7526 (protein) KTKFVGVLVTLTSYNEETGKTYVSRRTLILSESGIEKLSEEILELVDRFKQVNGDNIKVKIHVVSTDEEALEKAKEKVEEAKEELEKRGVEVEVEYELVK,-0.696
16,uchl1_2_7527 (protein) KSKFVGVKVTLTAYNEETGKTYVSTRTLILSESGIENLSKEILDLVERFKQVNGDNIEVDIKAVSTDEEALEKAKKELEKAKKELEAKGVKVNITYELVK,-0.63

row,Binder,median log2 fold change
1,uchl1_2_7536 (protein) KTKFVGARVEIEAVDPETGKRYRSRRTLIGTASAIEAMAEEVRRLVLAFKEDVKAPVTVRVTVYASDEETAAKARAAFERMAAELAAEGITVEVEVVLVK,-0.837
2,uchl1_2_7525 (protein) KTVFVGALLTLTSVDEETGEVYRYRRTLIGTASAIEALAREVEELVLNFRDDVGLPVDAEVHLVASDEETLRRAREAFEKMAERLAEEGITVTITSEVAR,0.0632
3,uchl1_2_7531 (protein) KKKTQFVGVLVTVRATRDGRELVARRTFIATESSIDALMAEVERYVRDFVAAAGTPARVAIRAVVSTEETGARVAAALAALAERLAPLAEEIEVTVEVRR,-0.524
4,uchl1_199_7506 (protein) SSKTEDIARNMAGRLLRYIRTPEVLAARARRLTRLLIERQTDLSVEEITETLLKLVELVHKERTPEETRAVTDAIVEAVLELLGDEEAARRIREHAEELL,0.171
5,uchl1_2_7534 (protein) KTVFVGVKVTVTVTDPATGKTTTTTRTFIGTADSVDALADAVTDYILRVKADSKADVAAAVTVYSTDKAVVDRAVAALNARVPELAAAGVTVTVTGTVVK,0.287
6,uchl1_199_7507 (protein) SSLTEDIARNMAGRLLRYIRTPEVLAARAAELTARLIREQTHLSVEELTEIFLLLVDYVHAERTPEETRAATDAIVAEVERLLGDAAAAARIRAHAAALL,0.269
7,uchl1_199_7508 (protein) SSKTEDIARNMAGRLLRYIRSPEVLAARARRLTERLIREQTHLSVEEITETFLLLVDYVHANRSPEQTRAVTDAIVEAVERELGDEEAAKRIREHTESLL,0.0747
8,uchl1_2_7520 (protein) KARFVGVLVDMTSTDPETGKTYRSRRNYIGTESAIPAMMAEVKEDVLNFQKNVGLPVKVDLHIVADTQEALDAAKAEAEKMAAELAKEGATVTISGEVAE,-1.27
9,uchl1_199_7518 (protein) MSREEDIARYMAGPFLFSNGSPEVVRARAYRLTVRLIRTRKDLSREELTAILVRFVEILAANRDPETVRAATEGIVEAVLEELGDEESAARIRAAAEALL,-0.219
10,uchl1_199_7510 (protein) SSRTESIARNMAGRLLRYIMDPETARERARRLARRLITRRPGLSVEELTETFQLLVEYVAAERDPAVTRAVTDALVEAVREELGDEAAAAAVRARAEELL,-0.193
11,uchl1_199_7517 (protein) MSREDDIARYMAGPFLLSNGSPEVVRARARERTRRLIRTRKDLSPEELTEIMVRFVEILAAHRDPETVRAATEGIVEAILEELGDEEAARRVRARAEELL,0.00596
12,uchl1_2_7533 (protein) KTVFVGVRVTITSRNPETGEVRRAVRTFIFTESSLEALTEEIRELALAFKADHGGATTVRIEAVATREEVAERLRELLERLAEELAAEGIEVEIEVTVVK,-0.457
13,uchl1_199_7509 (protein) SSKTRSIAINMAGRLLRYIMDPETARERALRLARELITRRPGLSVEEITETFELLVRLVAAERDPETVRAVTDAIVEAILELLGDEEAAARVRATAEALV,-0.0199
14,uchl1_179_7504 (protein) ARRLVRIRATIVFPRSTTREEALAVARRIHAALKELGVTGLINLRVSRYNPENNPEHPDRMVIRLGLVVPEELADAVEAAIRALAAEAGAEIEIEREAIA,0.192
15,uchl1_2_7521 (protein) KAEFVGVLVDMTSTDPETGKTYRYRRNYIGTASAIPAMMAEVERDVLNFQENVGLPVDVALHIVASTEAALEAARAEAKKMAARLAAKGAKVTITGEVAK,-1.03
16,uchl1_179_7503 (protein) AMKKVRIRATITFPKSTTMEQALAVAKEIAAALKELGVTGVSRIVVSRYNPENDPAHPDHMVITIGLVVPEEKAEAVIEAIKEIAAKAGAEVEIETEEVA,-0.0524
